These results are taken from PubChem BioAssay AID651610 (Broad Institute, 2012).

This test in a line: inhibitors of HIV-1 Env-driven cell-cell fusion, primary screen, HeLa-JRFL effector, CEM21 target cells, luciferase (AID 651610).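 Further: 0% = plate neutral controls and 100% = maraviroc near 300 nM.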 The settings on record: active compounds read high.

Each structure is given as a SMILES string. “And” between values parts separate entries of the source, which are not always exact repeats. Identical values can stand only once. About 3,900 (1.1%) of roughly 360,000 compounds were called active. The sample holds actives, similar compounds and a random draw of the others, so the mix is not that of the screen. Unmarked numbers belong to inactive results.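 How the source made its calls: active means mean replicate inhibition score of at least 50 and every replicate individually at or above 50; inconclusive means only one of the two criteria met; inactive means mean below 50 and not all replicates reaching 50.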

The inhibition is the drop in the measured response relative to a control, in per cent. Take `C[C@H](CO)N1C[C@H](C)[C@H](CN(C)C(=O)Nc2ccc(F)cc2)Oc2c(NC(=O)c3cnccn3)cccc2C1=O`: for the setting “at 16.7 µM unless noted”, the inhibition is 30.7%.
The same measure, in the same setting: next, `Cc1ccc(S(=O)(=O)NCC[C@H]2CC[C@@H](NC(=O)C3CCOCC3)[C@@H](CO)O2)cc1`: 5.57%; `O=C(Nc1ccc(F)cc1)N[C@H]1C=C[C@@H](CC(=O)N2CCOCC2)O[C@H]1CO`: -5.7%; `Cc1noc(C)c1S(=O)(=O)N(C)C[C@H]1OCCCC[C@H](C)Oc2ccc(NC(=O)c3ccccc3)cc2C(=O)N([C@@H](C)CO)C[C@H]1C`: -37.3%.
The same measure, in the same setting: next, `C[C@@H]1CN([C@H](C)CO)S(=O)(=O)c2ccc(-c3cccc(F)c3)cc2O[C@H]1CN(C)S(=O)(=O)c1ccc(F)cc1`: 30%; `C[C@@H]1CN([C@H](C)CO)S(=O)(=O)c2ccc(-c3ccncc3)cc2O[C@@H]1CN(C)C(=O)Nc1ccc(C(F)(F)F)cc1`: 27.4%.
On the same count and under the same terms, next, `C[C@H](CO)N1C[C@H](C)[C@H](CN(C)S(=O)(=O)c2ccccc2)Oc2cc(Br)ccc2S1(=O)=O`: 78% (active).
For the compound `C[C@@H]1CN([C@@H](C)CO)S(=O)(=O)c2ccc(-c3cccc(F)c3)cc2O[C@@H]1CN(C)S(=O)(=O)c1ccccc1`, under “at 16.7 µM unless noted”, the inhibition is 92.8% (active).
On the same count and under the same terms, for `Cc1ccc(-c2ccc3c(c2)O[C@H](CN(C)C(=O)Nc2ccc(C(F)(F)F)cc2)[C@@H](C)CN([C@H](C)CO)S3(=O)=O)cc1` the value was 57.4% (active); for `C[C@@H]1CN([C@@H](C)CO)S(=O)(=O)c2ccc(Br)cc2O[C@H]1CN(C)S(=O)(=O)c1ccccc1`, 18.6%; for `Cc1ccc(-c2ccc3c(c2)O[C@H](CN(C)C(=O)Nc2ccccc2)[C@@H](C)CN([C@@H](C)CO)S3(=O)=O)cc1`, -12.9%.
On to `C[C@H]1CN([C@@H](C)CO)S(=O)(=O)c2ccc(-c3cccc(F)c3)cc2O[C@@H]1CN(C)C`, for which the inhibition by setting is: (at 12.3 µM) 0.788%; (at 16.7 µM) -8.73% and -21.2%.
Turning to `C[C@@H]1CN([C@@H](C)CO)S(=O)(=O)c2ccc(C#Cc3ccncc3)cc2O[C@@H]1CN(C)S(=O)(=O)c1ccccc1`, the inhibition (at 16.7 µM unless noted) is 19.4%.
With `CC(=O)N(C)C[C@H]1Oc2cc(C#Cc3ccccc3F)ccc2S(=O)(=O)N([C@@H](C)CO)C[C@H]1C`, the inhibition (at 16.7 µM unless noted) was 17.7%.
Same read-out and setting: for `COc1cccc(NC(=O)N(C)C[C@H]2OCc3ccccc3-c3ccccc3C(=O)N([C@H](C)CO)C[C@@H]2C)c1` the value was 17.7%.
Still for that read-out and setting: for `C[C@@H]1CN([C@H](C)CO)C(=O)Cc2cc(NC(=O)NC3CCCCC3)ccc2O[C@H]1CN(C)Cc1ccc(Cl)c(Cl)c1` the value was -10.2%.
Same read-out and setting: for `CC(C)CC#Cc1ccc2c(c1)O[C@@H](CN(C)C(=O)Nc1ccccc1F)[C@@H](C)CN([C@@H](C)CO)S2(=O)=O` the value was 9.38%; for `O=c1[nH]c2cccnc2n(CCNc2ncc(C(F)(F)F)cc2Cl)c1=O`, -11.9% [at 12.3 µM]; for `CS(=O)(=O)N(CC(=O)NC1CCCC1)Cc1ccc(F)cc1`, 12.4% [at 12.3 µM].
Regarding `C=CCOCCN(C)C1=NS(=O)(=O)c2ccccc21`, the inhibition (at 16.7 µM unless noted) was 1.56% [at 12.3 µM].
On the same count and under the same terms, next, `Cc1c(C(=O)Nc2cccc(S(=O)(=O)N3CCOCC3)c2)oc2ccccc12`: 60.5% [at 12.3 µM] (active).
Same read-out and setting: for `C[C@H](CO)N1C[C@H](C)[C@@H](CN(C)S(=O)(=O)c2ccc(F)cc2)Oc2c(NC(=O)Nc3ccccc3)cccc2C1=O` the value was -4.04% [at 12.3 µM]; for `COc1ccc(S(=O)(=O)N(C)C[C@@H]2OCCCC[C@H](C)Oc3ccc(NC(=O)NC(C)C)cc3C(=O)N([C@@H](C)CO)C[C@@H]2C)cc1`, 8.34%.
Still for that read-out and setting: for `CCC(=O)Nc1ccc2c(c1)OC[C@H](C)N(Cc1ccccc1F)C[C@H](C)[C@@H](OC)CN(C)C2=O` the value was 27.1%; for `Cc1cc(C)c(CN2CCN(C(=O)Cn3ccc(NC(=O)OCc4ccccc4)nc3=O)CC2)c(C)c1`, 72.2% [at 12.3 µM] (active).
Consider `COc1cccc(/C=C2\SC(=S)N(CCCC(=O)N3CCOCC3)C2=O)c1`, for which the inhibition (at 16.7 µM unless noted) was 2.26% [at 12.3 µM].
The same measure, in the same setting: for `O=C(CCS(=O)(=O)c1ccccc1)NC1CCCC1` the value was 11.3% [at 12.3 µM]; for `COc1ccc(CNc2ncnc3ccccc23)cc1`, 77% [at 12.3 µM] (active).
Still for that read-out and setting: for `CCN(CC)CCCN=Cc1c(O)n(-c2ccc(C)cc2)c(=O)c2ccccc12` the value was -12.6% [at 12.3 µM]; for `O=C(C[C@H]1C[C@@H]2c3cc(NS(=O)(=O)c4ccc(F)cc4)ccc3O[C@@H]2[C@@H](CO)O1)NCc1cccc(F)c1`, 10.7%.
Still for that read-out and setting: for `C[C@@H]1CN([C@H](C)CO)C(=O)c2cccc(NC(=O)Nc3ccccc3)c2O[C@H]1CN(C)Cc1ccccc1` the value was 9.88%; for `O=C(CN1CCOCC1)NCC[C@H]1CC[C@@H](NC(=O)Nc2ccc(Cl)cc2)[C@@H](CO)O1`, 2.67%.
Take `COc1ccc(/C=C2\SC(=S)N(CCC(=O)N3CCOCC3)C2=O)cc1OC`: the inhibition (at 16.7 µM unless noted) was 6.28% [at 12.3 µM].
On to `Cn1c(Cc2cccc3ccccc23)nnc1SCC(=O)N1CCN(c2cccc(Cl)c2)CC1`, for which the inhibition (at 16.7 µM unless noted) was 94.5% [at 12.3 µM] (active).
For `CN(C)C=NC(=O)c1cccn1-c1ncc(C(F)(F)F)cc1Cl`, the inhibition (at 16.7 µM unless noted) was 8.04% [at 12.3 µM].
`O=C(COC(=O)c1ccc(Cl)nc1)NCc1cccs1`: where the note is “at 16.7 µM unless noted”, the inhibition is 13.8% [at 12.3 µM].
On the same count and under the same terms, next, `CC(C)NC(=O)N(C)C[C@H]1Oc2ncc(C#CC3CCCCC3)cc2C(=O)N([C@H](C)CO)C[C@@H]1C`: 5.6%; `Cc1cc2nnc(SCC(=O)N3CCN(c4ccccc4)CC3)n2c(N)n1`: -38.7% [at 12.3 µM]; `O=C(Nc1ccc(N2CCN(C(=O)c3ccccc3)CC2)c(Cl)c1)c1ncn[nH]1`: 5.87% [at 12.3 µM].
Still for that read-out and setting: for `C=CCOc1ccc(/C=C2\SC(=S)N(CCC(=O)O)C2=O)cc1` the value was 60.7% [at 12.3 µM] (active).
`C[C@H]1CCCCO[C@@H](CN(C)C(=O)Nc2ccccc2)[C@@H](C)CN([C@@H](C)CO)C(=O)c2cc(NC(=O)Nc3ccc(F)cc3)ccc2O1`: the inhibition (at 16.7 µM unless noted) was -14%.
Same read-out and setting: next, `C[C@@H]1CCCCO[C@H](CN(C)S(=O)(=O)c2cn(C)cn2)[C@H](C)CN([C@@H](C)CO)C(=O)c2cc(NC(=O)Nc3ccc(C(F)(F)F)cc3)ccc2O1`: -4.59%; `CCOc1c(CNCc2ccc(C(=O)O)cc2)cccc1OC`: 1.89% [at 12.3 µM].
On the same count and under the same terms, next, `COC(C(=O)Nc1ccc(S(=O)(=O)Nc2ccc(C)c(C)c2)cc1)c1ccccc1` (stereo not given): -13.7% [at 12.3 µM]; `CC[C@]1(C(=O)OC)[C@H]2C(=O)N(Cc3ccccc3)C(=O)[C@H]2[C@H]2CN=C(SCc3ccc(C#N)cc3)N21`: 87.6% [at 12.3 µM] (active); `COc1ccc([Si](C)(C)[C@@H]2[C@@H](CCO)O[C@]3(C(=O)N(Cc4cccc(N5CCCCC5=O)c4)c4ccccc43)[C@H]2C)cc1`: -10.1%.
The same measure, in the same setting: next, `CCCCC1(C(=O)OCC)NC(c2ccc(O)cc2)C2C(=O)N(c3ccccc3)C(=O)C21` (stereo not given): 2.85% [at 12.3 µM]; `COC(=O)C1CCN(C(=O)COC(=O)c2cc(S(=O)(=O)N3CCOCC3)ccc2C)CC1`: 72.4% [at 12.3 µM] (active).
Consider `CC(=O)c1ccc(S(=O)(=O)N2CCC3(CC2)OCCO3)cc1`, for which, for the setting “at 16.7 µM unless noted”, the inhibition is -7.27% [at 12.3 µM].
On the same count and under the same terms, for `C[C@@H]1CN([C@H](C)CO)C(=O)c2cccc(NS(C)(=O)=O)c2O[C@@H]1CN(C)C(=O)Nc1cccc2ccccc12` the value was -1.18%; for `N#C[C@H]1[C@@H](c2ccc(C3=CCCCC3)cc2)[C@@H](CO)N1C(=O)NC1CCCCC1`, 0.133%.
Same read-out and setting: next, `Cc1cccc(NC(=O)c2nc[nH]c2C(=O)NCC(=O)OCc2ccccc2)c1`: 55.2% [at 12.3 µM] (active).
As to `O=C(C[C@@H]1CC[C@@H]2[C@H](COC[C@H](O)CN2C(=O)c2cccnc2)O1)NC1Cc2ccccc2C1`, the inhibition (at 16.7 µM unless noted) was -0.583%.
Same read-out and setting: next, `C[C@@H]1CN([C@H](C)CO)C(=O)c2ccccc2-c2ccccc2CO[C@H]1CN(C)C(=O)CCC(F)(F)F`: -2.05%.
Same read-out and setting: for `Cn1c2ccccc2c2c(C(=O)N3CCN(c4ccc(F)cc4)CC3)cn(C3CCCC3)c(=O)c21` the value was 67.5% [at 12.3 µM] (active); for `COc1ccc(C(CNC(=O)c2cccc(NS(=O)(=O)c3ccc(C)c(F)c3)c2)N2CCCC2)cc1` (stereo not given), -23.5% [at 12.3 µM]; for `O=C(NCc1ccc2c(c1)OCO2)C12CC3CC(CC(C3)C1)C2`, 8.77% [at 12.3 µM].
In the case of `Cc1ccc(S(=O)(=O)N(C)C[C@H]2Oc3ccc(NS(C)(=O)=O)cc3CC(=O)N([C@@H](C)CO)C[C@H]2C)cc1`, for the setting “at 16.7 µM unless noted”, the inhibition is -22.8%.
Turning to `CCCCn1c(SCC(=O)N2CCOCC2)nc2c1c(=O)n(C)c(=O)n2C`, for the setting “at 16.7 µM unless noted”, the inhibition was -4.99% [at 12.3 µM].
Still for that read-out and setting: next, `CC[C@@]12C(=O)N(c3ccccc3)C(=O)N1[C@H](c1ccc(Br)cc1)[C@@H]1C(=O)N(C(C)(C)C)C(=O)[C@@H]12`: 59.8% [at 12.3 µM] (active); `CCN(C[C@H]1N[C@@](CC)(C(=O)OC)[C@H]2C(=O)N(Cc3ccccc3)C(=O)[C@@H]12)S(=O)(=O)c1ccccc1`: 42% [at 12.3 µM].
Take `C[C@@H]1CN([C@@H](C)CO)S(=O)(=O)c2ccc(C#Cc3ccc(F)cc3)cc2O[C@H]1CN(C)C(=O)NC1CCCC1`: for the setting “at 16.7 µM unless noted”, the inhibition was -2.36%.
The same measure, in the same setting: next, `C[C@@H]1CCCCO[C@H](CN(C)C(=O)CCCN(C)C)[C@H](C)CN([C@H](C)CO)C(=O)c2cc(NC(=O)CCC(F)(F)F)ccc2O1`: 6%; `C[C@H]1CN([C@@H](C)CO)C(=O)Cc2cc(NC(=O)C3CC3)ccc2O[C@H]1CN(C)C(=O)Nc1ccc(C(F)(F)F)cc1`: 3.78%.
